Data: article PMC5540273 (PLoS ONE, 2017)
Where two headings read alike, the source gives them in different places.

What was measured:
Details in all cases: n = 1
[1] = tested on: T1, FAK
T1 construct: gene PTK2

[2] = tested on: FER
[3] = tested on: FES
[4] = tested on: FGFR1
[5] = tested on: FGFR2
[6] = tested on: FGFR3
[7] = tested on: FGFR4
[8] = tested on: FGR
[9] = tested on: FLT1
[10] = tested on: FLT3-autoinhibited
[11] = tested on: FLT3
[12] = tested on: FLT4
[13] = tested on: FRK
[14] = tested on: FYN
[15] = tested on: GAK
[16] = tested on: T2, GCN2(Kin.Dom.2,S808G)
T2 construct: gene EIF2AK4

[17] = tested on: GRK1
[18] = tested on: T3, GRK2
T3 construct: gene ADRBK1

[19] = tested on: T4, GRK3
T4 construct: gene ADRBK2

[20] = tested on: GRK4
[21] = concentration: 1 μM, replicates: in singlicate
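Note: KINOMEscan kinase panel screen.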

## Cc1cccc(-c2nc(C)cc(Nc3ccncc3)n2)n1 [GSK257997]
[1]; [21]
  %Inh: 0%
[2]; [21]
  %Inh: 42%
[3]; [21]
  %Inh: 0%
[4]; [21]
  %Inh: 7%
[5]; [21]
  %Inh: 14%
[6]; [21]
  %Inh: 16%
[7]; [21]
  %Inh: 0%
[8]; [21]
  %Inh: 8%
[9]; [21]
  %Inh: 32%
[10]; [21]
  %Inh: 0%
[11]; [21]
  %Inh: 5%
[12]; [21]
  %Inh: 13%
[13]; [21]
  %Inh: 0%
[14]; [21]
  %Inh: 36%
[15]; [21]
  %Inh: 0%
[16]; [21]
  %Inh: 0%
[17]; [21]
  %Inh: 0%
[18]; [21]
  %Inh: 0%
[19]; [21]
  %Inh: 0%
[20]; [21]
  %Inh: 0%

## O=C(O)COc1ncnc2cc(-c3ccc4[nH]ncc4c3)sc12
[1]; [21]
  %Inh: 5%
[2]; [21]
  %Inh: 0%
[3]; [21]
  %Inh: 7%
[4]; [21]
  %Inh: 23%
[5]; [21]
  %Inh: 1%
[6]; [21]
  %Inh: 0%
[7]; [21]
  %Inh: 0%
[8]; [21]
  %Inh: 0%
[9]; [21]
  %Inh: 0%
[10]; [21]
  %Inh: 39%
[11]; [21]
  %Inh: 2%
[12]; [21]
  %Inh: 2%
[13]; [21]
  %Inh: 100%
[14]; [21]
  %Inh: 100%
[15]; [21]
  %Inh: 4%
[16]; [21]
  %Inh: 0%
[17]; [21]
  %Inh: 3%
[18]; [21]
  %Inh: 20%
[19]; [21]
  %Inh: 23%
[20]; [21]
  %Inh: 0%

## COc1ccc2nc(-c3cccc(C)n3)nc(Nc3ccncc3)c2c1 [GSK204919]
[1]; [21]
  %Inh: 0%
[2]; [21]
  %Inh: 14%
[3]; [21]
  %Inh: 17%
[4]; [21]
  %Inh: 0%
[5]; [21]
  %Inh: 7%
[6]; [21]
  %Inh: 20%
[7]; [21]
  %Inh: 20%
[8]; [21]
  %Inh: 27%
[9]; [21]
  %Inh: 28%
[10]; [21]
  %Inh: 3%
[11]; [21]
  %Inh: 0%
[12]; [21]
  %Inh: 5%
[13]; [21]
  %Inh: 9%
[14]; [21]
  %Inh: 13%
[15]; [21]
  %Inh: 8%
[16]; [21]
  %Inh: 0%
[17]; [21]
  %Inh: 0%
[18]; [21]
  %Inh: 0%
[19]; [21]
  %Inh: 43%
[20]; [21]
  %Inh: 0%

## Cc1c(Cn2ccn3c(=O)cc(N4CCOCC4)nc23)cccc1C(F)(F)F [GSK2289044]
[1]; [21]
  %Inh: 0%
[2]; [21]
  %Inh: 7%
[3]; [21]
  %Inh: 23%
[4]; [21]
  %Inh: 0%
[5]; [21]
  %Inh: 19%
[6]; [21]
  %Inh: 28%
[7]; [21]
  %Inh: 5%
[8]; [21]
  %Inh: 14%
[9]; [21]
  %Inh: 0%
[10]; [21]
  %Inh: 0%
[11]; [21]
  %Inh: 0%
[12]; [21]
  %Inh: 0%
[13]; [21]
  %Inh: 0%
[14]; [21]
  %Inh: 30%
[15]; [21]
  %Inh: 10%
[16]; [21]
  %Inh: 0%
[17]; [21]
  %Inh: 0%
[18]; [21]
  %Inh: 0%
[19]; [21]
  %Inh: 0%
[20]; [21]
  %Inh: 0%

## CCn1c(-c2ccccn2)nc2cnccc21 [SB-736398]
[1]; [21]
  %Inh: 0%
[2]; [21]
  %Inh: 2%
[3]; [21]
  %Inh: 30%
[4]; [21]
  %Inh: 1%
[5]; [21]
  %Inh: 48%
[6]; [21]
  %Inh: 77%
[7]; [21]
  %Inh: 1%
[8]; [21]
  %Inh: 41%
[9]; [21]
  %Inh: 21%
[10]; [21]
  %Inh: 0%
[11]; [21]
  %Inh: 2%
[12]; [21]
  %Inh: 0%
[13]; [21]
  %Inh: 17%
[14]; [21]
  %Inh: 0%
[15]; [21]
  %Inh: 9%
[16]; [21]
  %Inh: 10%
[17]; [21]
  %Inh: 1%
[18]; [21]
  %Inh: 5%
[19]; [21]
  %Inh: 78%
[20]; [21]
  %Inh: 1%

## O=S(=O)(c1ccc(-c2ccnc3[nH]ccc23)cc1)N1CCCC1 [GSK846226]
[1]; [21]
  %Inh: 0%
[2]; [21]
  %Inh: 12%
[3]; [21]
  %Inh: 0%
[4]; [21]
  %Inh: 0%
[5]; [21]
  %Inh: 0%
[6]; [21]
  %Inh: 12%
[7]; [21]
  %Inh: 2%
[8]; [21]
  %Inh: 16%
[9]; [21]
  %Inh: 22%
[10]; [21]
  %Inh: 8%
[11]; [21]
  %Inh: 0%
[12]; [21]
  %Inh: 0%
[13]; [21]
  %Inh: 0%
[14]; [21]
  %Inh: 25%
[15]; [21]
  %Inh: 28%
[16]; [21]
  %Inh: 0%
[17]; [21]
  %Inh: 0%
[18]; [21]
  %Inh: 0%
[19]; [21]
  %Inh: 0%
[20]; [21]
  %Inh: 0%

## Cc1ccc(NC(=O)Nc2cccc(C(F)(F)F)c2)cc1 [GSK955403]
[1]; 1 µM
  %Inh: 1%
[2]; 1 µM
  %Inh: 0%
[3]; 1 µM
  %Inh: 0%
[4]; 1 µM
  %Inh: 1%
[5]; 1 µM
  %Inh: 0%
[6]; 1 µM
  %Inh: 5%
[7]; 1 µM
  %Inh: 0%
[8]; 1 µM
  %Inh: 0%
[9]; 1 µM
  %Inh: 23%
[10]; 1 µM
  %Inh: 0%
[11]; 1 µM
  %Inh: 59%
[12]; 1 µM
  %Inh: 12%
[13]; 1 µM
  %Inh: 0%
[14]; 1 µM
  %Inh: 0%
[15]; 1 µM
  %Inh: 0%
[16]; 1 µM
  %Inh: 0%
[17]; 1 µM
  %Inh: 2%
[18]; 1 µM
  %Inh: 0%
[19]; 1 µM
  %Inh: 0%
[20]; 1 µM
  %Inh: 0%

## CN1C(=O)C(Nc2ccc(Cl)c(C(=O)O)c2)=C(c2ccc(Cl)cc2)C1=O [SB-404290]
[1]; [21]
  %Inh: 7%
[2]; [21]
  %Inh: 5%
[3]; [21]
  %Inh: 0%
[4]; [21]
  %Inh: 0%
[5]; [21]
  %Inh: 0%
[6]; [21]
  %Inh: 0%
[7]; [21]
  %Inh: 0%
[8]; [21]
  %Inh: 0%
[9]; [21]
  %Inh: 0%
[10]; [21]
  %Inh: 22%
[11]; [21]
  %Inh: 0%
[12]; [21]
  %Inh: 0%
[13]; [21]
  %Inh: 0%
[14]; [21]
  %Inh: 0%
[15]; [21]
  %Inh: 14%
[16]; [21]
  %Inh: 9%
[17]; [21]
  %Inh: 12%
[18]; [21]
  %Inh: 0%
[19]; [21]
  %Inh: 4%
[20]; [21]
  %Inh: 19%

## Cc1c(O)cccc1Nc1ccnc2ccc(C(F)(F)F)cc12.Cl [GW466413]
[1]; [21]
  %Inh: 0%
[2]; [21]
  %Inh: 15%
[3]; [21]
  %Inh: 0%
[4]; [21]
  %Inh: 0%
[5]; [21]
  %Inh: 0%
[6]; [21]
  %Inh: 0%
[7]; [21]
  %Inh: 0%
[8]; [21]
  %Inh: 58%
[9]; [21]
  %Inh: 28%
[10]; [21]
  %Inh: 0%
[11]; [21]
  %Inh: 0%
[12]; [21]
  %Inh: 9%
[13]; [21]
  %Inh: 79%
[14]; [21]
  %Inh: 68%
[15]; [21]
  %Inh: 64%
[16]; [21]
  %Inh: 9%
[17]; [21]
  %Inh: 14%
[18]; [21]
  %Inh: 0%
[19]; [21]
  %Inh: 8%
[20]; [21]
  %Inh: 0%

## O=C(Nc1ccc2c(c1)OCO2)NC1CCN(c2ccnc(Nc3ccc(F)cc3)n2)C1 (centres unmarked) [GSK1379724]
[1]; [21]
  %Inh: 0%
[2]; [21]
  %Inh: 7%
[3]; [21]
  %Inh: 15%
[4]; [21]
  %Inh: 0%
[5]; [21]
  %Inh: 0%
[6]; [21]
  %Inh: 7%
[7]; [21]
  %Inh: 7%
[8]; [21]
  %Inh: 11%
[9]; [21]
  %Inh: 19%
[10]; [21]
  %Inh: 0%
[11]; [21]
  %Inh: 0%
[12]; [21]
  %Inh: 0%
[13]; [21]
  %Inh: 11%
[14]; [21]
  %Inh: 9%
[15]; [21]
  %Inh: 0%
[16]; [21]
  %Inh: 6%
[17]; [21]
  %Inh: 0%
[18]; [21]
  %Inh: 0%
[19]; [21]
  %Inh: 93.7%
[20]; [21]
  %Inh: 0%
